Data from PubChem BioAssay AID1159580 (chemical genetic matrix, 2015).
Hit rate of the full screen: of about 5,500 compounds, about 2,000 (36%) were called active. Roughly 18% stayed inconclusive and do not appear here. Cut-off read from the data, not from the text of the source: active = normalized growth mostly below about 0.91 (no sharp cut-off); inconclusive = no clear call, values can overlap the other calls; inactive = mostly above about 0.92. The list shows a part of the results.

Assay: chemical genetic growth profiling, strain panel (AID 1159580);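 note: tested at 20 µM; growth read once vehicle control cultures reached saturation at 30 °C; 1 = growth at the plate median or of vehicle wells; lower values mean less growth of the strain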
Settings: S. cerevisiae deletion strains, growth OD

Measured: normalized growth

C=C1C(=O)O[C@@H]2[C@H]3O[C@]3(C)CCC=C(C)CC[C@@H]12
inactive: locus YAL040C, strain CLN3, hits give low values 0.966 | locus YCL061C, strain MRC1 (second series), hits give low values 0.96 | locus YDR363W, strain ESC2, hits give low values 0.969 | locus YER002W, strain NOP16, hits give low values 0.981 | locus YNL175C, strain NOP13, hits give low values 0.956 | locus YNL197C, strain WHI3, hits give low values 0.95 | locus YNL224C, strain SQS1, hits give low values 0.967 | locus YNL322C, strain KRE1, hits give low values 0.945 | locus YOR083W, strain WHI5 (second series), hits give low values 0.972 | locus YPL055C, strain LGE1, hits give low values 0.945
active: locus YGR229C, strain SMI1, hits give low values 0.822 | locus YJR075W, strain HOC1, hits give low values 0.906 | locus YMR307W, strain GAS1, hits give low values 0.766
